Screening results as filed in PubChem.
Compounds with a hit are over-represented: about 5.7% of the library has one in this group of screens.
DAX1 inh-1: DAX1 (NR0B1) inhibition, primary screen. HEK293T StAR-luciferase reporter, SF-1/DAX-1 repression relief. inhibition, % at 6.8 µM. hit rate 1.1% among 370,000. AID 652010;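 active = inhibition above the mean over all tested compounds plus 3 SD, cut at about 3.6% in these data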;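 also: higher inhibition means more luminescence from relief of DAX-1 repression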
AHR act: activators of human aryl hydrocarbon receptor. activation, % at 5 µM. AHR-responsive luciferase reporter cells, luminescence. AID 2796. P35869. hit rate 2.5% among 320,000; in the data active = activation above about 47%
hgDAF-12 ag: agonists of H. glycines DAF-12 nuclear receptor; AID 687014; hit rate 1.8% among 370,000; HEK293 GAL4-hgDAF12 UAS-luciferase reporter, agonist luminescence; normalized to butyrate control; activation, % at 6.8 µM;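 active = activation above a cutoff set at the mean of all screened compounds plus 3 SD, cut at about 10% in these data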
ssDAF12 agonist: S. stercoralis DAF-12 activation, primary screen; HEK293 ssDAF-12/GRIP1 lit1-tk-luc reporter, luminescence; % of 3 µM dafachronic acid response; activation, % at 6.8 µM; hit rate 1% among 370,000; AID 652126;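 active = activation above the mean over all tested compounds plus 3 SD, cut at about 0.9% in these data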
hcDAF-12 act: activators of H. contortus DAF-12 nuclear receptor; HEK293 hcDAF-12 lit1-tk-luc reporter, luminescence; 0% DMSO, 100% Δ7-dafachronic acid; activation, % at 6.8 µM; hit rate 1.4% among 370,000;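 active = activation above the mean of all tested compounds plus 3 SD, cut at about 5.5% in these data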
DAX1 inh-2: inhibits human nuclear receptor DAX1; HEK293 Gal4-DAX1 luciferase reporter, luminescence; inhibition, % at 6.75 µM; hit rate 0.99% among 340,000; AID 504766;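 active = inhibition above the mean over all tested compounds plus 3 SD, cut at about 4.2% in these data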;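 also: inhibition shows as a rise in luminescence from relieved DAX1 repression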
Target sequence (P51843 207-470 limits assumed): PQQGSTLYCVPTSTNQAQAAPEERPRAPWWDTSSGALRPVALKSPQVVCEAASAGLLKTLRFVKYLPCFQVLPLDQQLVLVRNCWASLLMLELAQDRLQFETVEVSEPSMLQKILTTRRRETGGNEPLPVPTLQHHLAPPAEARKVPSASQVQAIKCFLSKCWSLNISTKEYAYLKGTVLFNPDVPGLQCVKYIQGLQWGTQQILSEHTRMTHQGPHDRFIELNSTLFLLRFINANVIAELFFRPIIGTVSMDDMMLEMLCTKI
AHR act confirm: human AHR activation, confirmation. hit rate 87% among 2,300. shares compounds with AHR act. human cells, AHR-responsive luciferase reporter, luminescence. activation, % at 9 µM. AID 2845; in the data active = activation above about 49%;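 also: HepG2 hepatoma cells carrying a DRE-driven firefly luciferase reporter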
PXR act counter: activates human PXR in AHR activator counter-screen | shares compounds with AHR act | cell-based PXR reporter, luciferase luminescence | activation, % at 11.6 µM | hit rate 88% among 2,300; in the data active = activation above about 11%;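 also: human hepatoma DPX-2 cells expressing full-length human PXR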
A number is an active result; . = inactive; / = no result shown.

SMILES	DAX1 inh-1	AHR act	hgDAF-12 ag	ssDAF12 agonist	hcDAF-12 act	DAX1 inh-2	AHR act confirm	PXR act counter
COc1ccc(C)cc1NC(=O)C(OC(=O)C1=NNC(=O)CC1)c1ccccc1 (centres undefined)	.	83	.	.	.	.	99	36
CC1=NN(c2ccccc2)C(=O)C1N=Nc1ccc(C)cc1 (centres undefined)	/	.	/	/	/	/	/	/
O=C(Nc1cc(F)cc(F)c1)c1ccc(NCCCN2CCCCCC2)c([N+](=O)[O-])c1	.	83.0	.	.	.	.	117.9	29.0
CC(C)c1ccc(Nc2nc(NCc3ccco3)nc(N3CCOCC3)n2)cc1	.	85	.	.	.	.	86	32
Cc1ccc(-c2nc(CS(=O)(=O)CC(=O)NCCCN(Cc3ccccc3)C(C)C)c(C)o2)cc1	.	.	.	.	.	.	/	/
CC(=O)OCCOc1nc(NC(C)C)nc(NC(C)C)n1	.	.	.	.	.	.	/	/
N#CCC(=O)Nc1nc(-c2ccc3c(c2)OCCO3)cs1	.	.	.	.	.	.	/	/
CCCCNc1c(-c2ccc(-c3cccc(Cl)c3)cc2)nc2ccc(Cl)cn12	.	79	.	.	.	.	.	14
O=C(Nc1cccc(-c2nc3cc(Cl)ccc3o2)c1)C1CCCO1 (centres undefined)	.	118	.	.	.	.	126	/
Cc1ccc(-c2ccc(/C=N/n3cnnc3)o2)cc1Cl	.	.	.	.	.	.	/	/
Cc1cccc(NC(=O)CS(=O)(=O)c2cn(CC(=O)N3CCOCC3)c3ccccc23)c1	.	.	.	.	.	.	/	/
Cc1nc(NC(=O)CC(C)C)sc1-c1csc(Nc2ccc(Cl)cc2)n1	.	92.3	.	.	.	.	95.5	20.0
COc1ccc(N(C)C(=O)c2sc(Cl)nc2C)cc1	.	.	.	.	.	.	/	/
Cc1cc(=O)[nH]c(SCc2nc3ncccn3c2Br)n1	.	.	.	.	.	.	/	/
CC(=O)Oc1ccc(OC(C)=O)c(SCCCCCCl)c1	.	/	.	.	.	.	/	/
O=C(N/N=C/c1ccc(-n2ccnc2)cc1)c1cccs1	.	97	.	.	.	.	65	23
O=C(Nc1nc(-c2cccc3ccccc23)cs1)c1ccc2c(c1)S(=O)(=O)c1ccccc1C2=O	.	.	.	.	.	.	/	/
COC(=O)CCc1c(C)c(C(=O)c2ccc(F)cc2)c2ccccn12	.	.	.	.	.	.	/	/
CN(C)CCCN1C(=O)c2cc3ccccc3cc2C1=O	.	.	.	.	.	.	/	/
COc1ccc(NC(=S)N2CCC(NC(=O)c3ccccc3C)CC2)cc1	.	.	.	.	.	.	/	/
COC(=O)c1ccc(NC(=O)Nc2ccc3c(c2)OCO3)cc1	.	.	.	.	.	.	/	/
O=C(NNC(=O)c1sccc1-n1cccc1)c1cccc(Cl)c1	.	133.3	.	.	.	.	113.6	100.5
Cc1cc(NC(=O)c2ccccc2)ncc1NC(=O)c1cccs1	.	.	.	.	.	.	/	/
O=C(CSc1nc2ncc(Br)cc2[nH]1)c1cccc([N+](=O)[O-])c1	.	92.1	.	.	.	.	67.3	98.4
COc1ccc(C(=O)NNC(=O)Cc2ccc([N+](=O)[O-])cc2)cc1	.	.	.	.	.	.	/	/
SMILES	DAX1 inh-1	AHR act	hgDAF-12 ag	ssDAF12 agonist	hcDAF-12 act	DAX1 inh-2	AHR act confirm	PXR act counter
CN(C)CCCN1C(=O)c2cccc3cccc(c23)C1=O	.	141	.	.	.	.	163	/
Cc1c(CN2CCC(n3nccc3NC(=O)C3CC3)CC2)[nH]c2ccccc12	.	85	.	.	.	.	82	43
CCC(C)Nc1nc(N)c([N+](=O)[O-])c(Nc2cc(OC)ccc2OC)n1 (centres undefined)	.	80	.	.	.	.	127	76
Cc1cc(-c2nn(-c3ccccc3F)cc2CNCCc2cnccn2)c(C)s1	.	.	.	.	.	.	/	/
c1ccc(OCCCn2nnc(-c3cccnc3)n2)cc1	.	.	.	.	.	.	/	/
Cc1cccc(C(=O)N[C@H](C(=O)Nc2nc3ccccc3[nH]2)C(C)C)c1	.	.	.	.	.	.	/	/
CCC(=O)c1ccc(OCC(=O)OCC(=O)NCCC2=CCCCC2)cc1	.	.	.	.	.	.	/	/
CCC1=NN=C(c2ccc(F)cc2)C(c2c[nH]c3ccccc23)N1O (centres undefined)	.	87	.	0.9	.	.	78	20
CCC(Oc1ccccc1OC)C(=O)Nc1ccc2c(c1)OCO2 (centres undefined)	.	115	.	.	.	.	115	56
CCOc1ncccc1C(=O)Nc1ccc(Cl)cc1	.	117.1	.	.	.	.	121.6	19.4
CCCNc1nc(Cl)nc(Nc2ccc(Cl)cc2)n1	.	127.2	.	.	.	.	90.7	/
Cc1cc(C)c(-c2cc(NC(=O)COC(=O)c3ccc(C#N)cc3)n(-c3ccccc3)n2)cc1C	.	129.1	.	.	.	.	105.3	81.9
Cc1cccc(C)c1NC(=O)CN1CCN(C(=O)CCC(=O)N2CCC(c3ccccc3)=N2)CC1	.	/	.	.	.	.	/	/
Cn1c(=O)n(C)c2cc(NC(=O)c3cccc([N+](=O)[O-])c3)c(Br)cc21	.	101	.	.	.	.	101	.
O=C(Nc1ccc(OC(F)(F)F)cc1)c1ccc2nccnc2c1	.	86	.	.	.	.	81	15
Cc1ccccc1OC(C)C(=O)Nc1ccc2c(c1)OCO2 (centres undefined)	.	102	.	.	.	.	51	36
COc1ccc(S(=O)(=O)NCC2CCCN(Cc3ccccc3Cl)C2)cc1 (centres undefined)	.	.	.	.	.	.	/	/
Cn1c(N)c(C(=O)Nc2ccccc2F)sc1=S	.	115	.	.	.	.	105	/
c1cc(-c2cc3cc4c(cc3cn2)OCO4)cs1	.	117.9	.	1.2	5.8	.	114.2	24.8
O=C(Nc1ccc2c(c1)OCO2)c1ccncc1	.	103	.	.	.	.	74	/
Cc1noc(C)c1-c1ccc(C(=O)NCc2ccco2)c2occc12	.	/	.	.	.	/	/	/
Cn1c(SCc2cccc(Br)c2)nnc1-c1ccccn1	.	.	.	.	.	.	/	/
CN(C)S(=O)(=O)c1cccc(NC(=O)c2ccc3c(c2)OCCO3)c1	.	102	.	.	.	.	92	110
